Compounds with a hit are over-represented: about 2.7% of the library has one in this group of screens.
KDM5B inh: KDM5B demethylase inhibition. KDM5B demethylase, FDH-coupled NADH fluorescence (FDH is formaldehyde dehydrogenase). Potency, µM (series often up to 57.7 µM), most hits filed as inhibitors. 2.6% of 220,000 active; active means well fitted inhibition curve with a large enough effect; inconclusive means small, poorly fitted or top-dose-only effect; inactive means no such curve, though single readings can be large or run the other way; further: potency means the concentration at half of the fitted maximal effect; 0% is about no effect; nearly all actives have a fitted effect of over 70% in size
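qHTS format, multiple compound concentrations. Buffer 50 mM HEPES pH 7.5/0.01% Tween-20; 200 nM KDM5BΔAP final; 10 min compound preincubation; substrate-mix levels 12.5 µM peptide, 25 µM α-KG, 0.25 mM NAD⁺; 30 min RT; ΔRFU.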
IP6K1 inhibitor: inhibitors of human IP6K1 | IP6K1 kinase, ADP-Glo luminescence, 2 h; active compounds read low | activity change, % (series mostly up to about 58 µM) | 0.81% of 140,000 active | AID 1645851; in the data active means activity change below about -25%; further: on the % scale 0 is the no-effect control and ±100 the full control effect
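ADP-Glo luminescence measures ADP made by human IP6K1 during a 2 h RT reaction with ATP/IP6 (mix at 1.3 mM/130 uM); top library doses 57.5 and 19.1 uM final.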
An asterisk follows results filed as active; i = inactive; ? = inconclusive; . = no result shown; + = active, no number; ! = not confirmed by another sample.

SMILES | KDM5B inh | IP6K1 inhibitor
CCCOc1ccc(-c2cc(C(=O)OC)c3ccccc3n2)cc1 | i | .
Cn1nccc1-c1ccc2ncn(-c3ccc(F)cc3F)c(=O)c2n1 | 40µM* | -6
Cc1nnc(-c2cc(-c3ccc([S+](C)(=O)[O-])cc3)ccn2)n1Cc1ccccc1 | ? | 1
Cc1ccc(NC(=O)N2CC(CN3C(=O)c4c(c(C)nn4-c4ccccc4)C3C)C2)cc1F (stereo unspecified) | . | 2
CC(=O)NC1(C)CCN(Cc2cnc(-c3ccccc3OCc3ccccc3)s2)CC1 | 40µM* | -9
CCc1ccc(N2CC(c3noc(-c4ccccn4)n3)CC2=O)cc1 (stereo unspecified) | i | 19
CC(C)c1nc2c(c(-c3ccc(Cl)cc3)n1)CN(C(=O)c1cccc(Cl)c1)CC2 | . | -13
CC(C)n1cc2cc(C(=O)N3CCN(Cc4ccc5c(c4)OCO5)CC3)sc2c1 | ? | 6
O=C(CSc1nc2ccccc2s1)c1ccc(C2CCCCC2)cc1 | i | .
CN(C)CCCOCC1(C)COc2ccc(C(=O)Nc3ccc(F)c(Cl)c3)cc2N1 (stereo unspecified) | 28µM* | -8
Cc1cc(C2=NNC(=NC(C)C)SC2)c(C)n1C1CC1 | i | .
Cn1ncc(CN2CCc3nc(-c4ccc(F)cc4F)[nH]c3C2)c1C1CC1 | 25µM* | 2
Cc1cc(C)c(NC(=O)CNC(=O)COC(=O)Cc2n[nH]c(=O)c3ccccc23)c(C)c1 | i | .
CNc1ccc(-c2noc([C@@H]3CCCN3Cc3ccccn3)n2)cn1 | ? | -9
COC(=O)c1ccc(NC(=O)c2c(C)oc3ccn(Cc4ccc(F)cc4)c(=O)c23)cc1 | ? | 6
Cc1nc(CN2Cc3nc(Nc4ccc(C(F)(F)F)cc4)ccc3OCC2=O)cs1 | 35µM* | -6
C#CCNC(=O)c1nc2cccnc2n(C2CCCC2)c1=O | . | 18
CC(C)CNC(=O)c1ccc2nnc(-c3ccc(OC(F)(F)F)cc3)n2c1 | . | -6
CC(C)C(=O)Nc1ccc(C2(C(=O)N3CCN(c4ccccn4)CC3)CCCCC2)cc1 | 22µM* | 8
C#CCNC(=O)c1nc(-c2ccc([S+](C)(=O)[O-])cc2)c2cnccn12 | + | -4
COc1ccc(-c2cc(C(=O)NC3CC3)c3cnn(C)c3n2)cc1 | . | 1
O=C(c1cnc2ccccn2c1=O)N1CC(=O)N(C2CCCCC2)CC(OCc2ccccc2)C1 (stereo unspecified) | 32µM* | 15
Cn1ccc2c(C(=O)NCc3cccnc3)nc(-c3cncnc3)cc21 | i | 17
O=c1[nH]c2ccc(-c3csc(Nc4ccccc4)n3)cc2o1 | i | .
CC(=O)N1C[C@@H]2CCCN3CCC[C@@H]([C@H]23)[C@H]1CCCC(=O)NCCN1CCCCC1 | 22µM* | -7
SMILES | KDM5B inh | IP6K1 inhibitor
Cc1nn(C)c(C)c1C(=O)NCc1cc(Cl)c2c(c1)OCCCO2 | i | .
CC(NC(=O)C1CCC1)C(=O)N1CCN(c2ccccn2)CC1 (stereo unspecified) | 22µM* | 2
CCC#CCN1Cc2cc(OC)ccc2N(CC(O)COc2ccccc2)CCC1=O (stereo unspecified) | . | 2
O=c1c2c(nc3cc(-c4ccccc4)[nH]n13)CN(S(=O)(=O)c1cccs1)CC2 | i | 19
CC1(CCCCN2CCOCC2)COc2ccc(C(=O)NCc3cccc(F)c3)cc2N1 (stereo unspecified) | 28µM* | 4
Clc1ccccc1Nc1cnc2ccc(N3CCOCC3)nn12 | 32µM* | 3
O=C(c1ccc2[nH]ccc2c1)N1CCC2(CC1)N=C(c1ccc(Br)cc1)NO2 | i | -5
O=C1CCC2(CCCO2)CCN1Cc1c(F)cccc1F (stereo unspecified) | i | 13
CCOc1ccc(CC(=O)NCCn2ccn3nc(-c4cccc(OC)c4)cc3c2=O)cc1 | ? | -14
Cc1nc(N2CCOCC2)cc(N2CCN(C(=O)c3cccc(C(F)(F)F)c3)CC2)n1 | i | .
COc1ccc(CN2CCC3(CC2)CC(=O)c2ccccc2O3)cc1 | 35µM* | 7
Cc1cccc(S(=O)Cc2ccc(C(=O)N3CCN(c4cccc(Cl)c4)CC3)o2)c1 (stereo unspecified) | i | .
Cc1ccc(CNC(=O)CSc2n[nH]c(N)n2)cc1F | i | .
COc1ccc(-c2ccc3ncc(Nc4cccc(C(F)(F)F)c4)n3n2)cn1 | ? | -21
O=C(NCc1ccnc2[nH]ccc12)c1cccc2[nH]ccc12 | ? | 16
COc1ccc(CC(=O)N2CCN(c3nc4ncccc4o3)CC2)cc1 | ? | -1
O=C(CC1CC1)N1CCC(Oc2cnc3c(ccn3-c3cncnc3)c2)CC1 | i | 6
O=C(NCC(=O)N1CCOCC1)c1cccc(-c2ccc(C(F)(F)F)cc2)c1 | . | 0
Cc1cc(CNC(=O)c2cc(-c3ccncc3)cc3c2OCCN3C)no1 | ? | -13
COc1nc2nc(CCc3ccccc3)n(C)c2cc1-c1ccnc(C)c1 | 40µM* | 5
CC(C)(CC(=O)O)CC(=O)N[C@H]1C[C@H]2C(=O)Nc3ccc(/C=C/c4ccccc4)cc3C(=O)N2C1 | 28µM* | -14
CC1CCN(c2ccc(-c3cccc(NS(=O)(=O)c4ccc(Cl)s4)c3)nn2)CC1 | i | .
COc1ccc(CN2CC3ON=C(C(=O)O)C3C2)cc1 (stereo unspecified) | i | 3
O=C(NCC(F)(F)F)c1cc(-c2cc(Cl)cc(Cl)c2)c2cccn2n1 | . | -11
Cc1c(CC(=O)NCc2ccco2)c(=O)oc2c(C)c(O)ccc12 | i | .
SMILES | KDM5B inh | IP6K1 inhibitor
Cc1ccc(-c2nc(CNC(=O)C(C)CN)[nH]c2-c2ccccn2)cc1 (stereo unspecified) | i | 0
COc1ccccc1-c1cnc(NCc2ccccc2)c2c1CCO2 | 35µM* | -22
O=C(NC1CCN(C(=O)c2ccc(-c3cccs3)cc2)CC1)c1cccc(Cl)c1 | . | 18
O=C(NC1CCCC1)c1sc2ccccc2c1Cl | i | .
N#Cc1cccc(-c2cn3c(n2)N(C(=O)c2ccco2)CCC3)c1 | 25µM* | 17
Cc1ccccc1C(=O)N1CCC(N2C(=O)c3c(c(C)nn3-c3ccccc3)C2C(C)C)C1 (stereo unspecified) | . | -2
COc1ccccc1-c1noc(CSc2nc(C)c(C)n2C2CCCCC2)n1 | i | .
O=C(NC1CCCCCC1)C1CN(c2ccnc3ccnn23)C1 | . | 2
O=C(NC1CC(=O)N(c2cccc(F)c2)C1)C1CCCCC1 (stereo unspecified) | i | 19
CNS(=O)(=O)c1ccc(-c2nc(-c3ccccc3OC(C)C)no2)o1 | i | .
CC1(COc2ccccc2)COc2ccc(C(=O)NCCOc3ccccc3)cc2N1 (stereo unspecified) | 40µM* | 2
NC(=O)c1ccccc1OC/C=C/c1ccccc1 | i | .
Cc1ccc(CC(=O)NC(C)C(=O)N2CCN(c3ccccn3)CC2)cc1 (stereo unspecified) | 28µM* | 9
